# Source: PubChem
# Sampled rows, rich in hits. Any-hit rate of the full collection: about 17%.
# ATXN2 expr inh = ATXN2 expression inhibition; HEK-293 ATXN2-luciferase reporter, luminescence, 24 h; Potency, µM (series often up to 57 µM), without a hit: at the top dose activity change, negative = inhibition, hits mostly inhibitors; actives 0.72% (n = 360,000); AID 1745845; further: on the % scale 0 is the no-effect control and ±100 the full control effect; nearly all actives have a fitted effect of over 55% in size
#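 qHTS (up to 57 uM final) was run with 24 h compound exposure of reporter cells at 37 °C. Each well was multiplexed: SteadyGlo luminescence measured ATXN2-luciferase expression after a fluorogenic Gly-Phe-AFC viability readout (25 uM final).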
# HepG2 viability = counter-screen for TGF-b inhibitors: cytotoxicity in HepG2 cells; HepG2 CAGA-GFP viability, ATP luminescence, 18 h; Potency, µM (doses to about 46.1 µM), for inactives: at the top dose activity change, negative = cytotoxicity, hits mostly cytotoxic; actives 0.76% (n = 410,000)
#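 HepG2 CAGA-GFP cells (1000/well, DMEM with 1% FBS) received compound, then TGF-beta at 500 pg/mL final, and were incubated 18 hours at 37 degrees C. Viability was read by CellTiter-Glo luminescence. Media-only wells were set as complete cell-killing and DMSO as no toxicity.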
# DT40 TDP1 CPT = DT40-hTDP1 cell growth loss with CPT; chicken DT40 Tdp1-/-;hTDP1 cells + 20 nM CPT, ATP luminescence, 48 h; Potency, µM (highest dose often 46.2 µM), for inactives: at the highest dose activity change, negative = growth inhibition, actives largely listed as inhibitors; actives 12% (n = 420,000); further: on the % scale 0 is the no-effect control and ±100 the full control effect; nearly all actives have a fitted effect of over 55% in size
#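 Chicken DT40 Tdp1-/- cells complemented with human TDP1, 400 cells/well, exposed to compounds plus 20 nM camptothecin for at least 48 h at 37 C; viability read as ATP content by CellTiter-Glo luminescence.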
# TGFb inhibitor = blocks TGF-b signaling. HepG2 CAGA-GFP TGF-b/SMAD3 reporter, GFP fluorescence, 18 h; TGF-beta stimulated, 500 pg/mL final. Potency, µM (top dose mostly 46.1 µM), inactives show at the top dose activity, negative = inhibition, usual class: inhibitors. actives 1.2% (n = 410,000); further: on the % scale 0 is the no-effect control and ±100 the full control effect; nearly all actives have a fitted effect of over 65% in size
#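 Using HEPG2 CAGA-GFP reporter cells at 1000 cells/well, we pinned test compounds, stimulated with recombinant TGF-beta (500 pg/mL final) and measured total well GFP after 18 h.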
# ATXN viability = reduces viability in counter-screen for ATXN expression inhibitors; actives 0.49% (n = 400,000); AID 651635; S2 cells (HEK-293 line with an ATXN2-luciferase reporter) viability, CellTiter-Fluor protease fluorescence, 24 h; Potency, µM (highest dose often 56.7 µM), usual class: cytotoxic; further: nearly all actives have a fitted effect of over 40% in size
# TDP1 cell noCPT = qHTS for Inhibitors of human tyrosyl-DNA phosphodiesterase 1 (TDP1): qHTS in cells in absence of CPT. Potency, µM (doses to about 46.2 µM), without a hit: at the highest dose activity change, negative = growth inhibition, most hits filed as inhibitors. DT40 Tdp1-/- hTDP1 cells, no CPT, ATP luminescence, 48 h. actives 15% (n = 420,000). AID 686978, 2013; further: on the % scale 0 is the no-effect control and ±100 the full control effect; nearly all actives have a fitted effect of over 55% in size
#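 Chicken DT40 Tdp1-/- cells complemented with human TDP1, screened without camptothecin (DMSO vehicle only), 400 cells/well. Compounds pin-transferred, cells incubated at 37 °C for at least 48 hr. Growth read as ATP-dependent luminescence (CellTiter-Glo, 30 min at RT).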
# Starred values were filed as active, the others as inactive; i = inactive; ? = inconclusive; . = not tested or not shown; ! = not active in a repeat; [ ] = remark or other dose. The call rests on the fitted dose curve; in most records, active means well fitted curve in the direction sought with a large enough effect; inconclusive means small, poorly fitted or top-dose-only effect, or another doubt; inactive means no such curve, though single readings can be large; an effect the other way counts as inactive or inconclusive. Potency means the concentration at half of the fitted maximal effect.
SMILES,ATXN2 expr inh,HepG2 viability,DT40 TDP1 CPT,TGFb inhibitor,ATXN viability,TDP1 cell noCPT
Cc1c(Cl)cccc1NC(=O)CN1C(=O)COc2ccc(S(=O)(=O)Nc3ccccc3)cc21,-9.0%,-19.7%,?,10µM*,?,?
Cc1ccc(S(=O)(=O)NCc2ccccc2)cc1C(=O)NCC(=O)Nc1c(C)cccc1C,.,-1.4%,?,-19.1%,i,20.6µM*
CC(=O)c1cccc(NS(=O)(=O)c2cccc(S(=O)(=O)c3ccc(Br)cc3)c2)c1,?,5.0%,?,?,?,?
Fc1ccc2nc(Nc3nc4c(F)cc(F)cc4s3)sc2c1,-2.3%,-6.1%,16.4µM*,?,?,14.6µM*
Cc1cccc(C)c1NC(=O)CNC(=O)CNC(=O)Cc1cccc2ccccc12,-11.7%,-0.7%,1.2%,0.2%,i,0.8%
COc1ccc(CN(C)C(=O)COC(=O)c2cc([N+](=O)[O-])ccc2N2CCCC2)c(OC)c1OC,.,-13.3%,?,-12.5%,?,20.6µM*
COc1cc(C(=O)Nc2ccc(C)cn2)ccc1OCC(=O)N1CCOCC1,3.1%,1.4%,-0.9%,0.5%,i,11.6%
CCN(CC)c1ncnc2scc(C3COc4ccccc4O3)c12 (stereo not given),-18.0%,-16.7%,16.4µM*,-8.2%,i,?
Cc1cccc(C(=O)OCC(=O)c2c(N)n(CC(C)C)c(=O)n(C)c2=O)c1O,-15.9%,-6.2%,23.1µM*,-5.2%,i,23.1µM*
CCc1ccc(CNCc2ccc(OCC(O)CN(C)Cc3ccccc3)cc2)nc1 (stereo not given),-32.5%,-33.6%,16.4µM*,?,i,23.1µM*
O=C(CCSc1ccccc1Cl)NNC(=O)c1ccncc1,9.9%,1.3%,3.6%,-19.3%,i,8.6%
COc1cccc(C(=O)/C=C/Nc2ccc(NC(C)=O)cc2)c1,44.5%,-4.3%,-3.8%,1.1%,i,-27.3%
CCn1c(SCC(=O)N2CCN(c3ccc(F)cc3)CC2)nc2ccccc2c1=O,-23.7%,-5.7%,20.6µM*,-3.6%,i,?
Cc1cc(-n2c(C)cc(C(=O)CSc3nc4ccccc4c(=O)n3Cc3ccco3)c2C)no1,29.8%,-9.4%,23.1µM*,7.3%,i,20.6µM*
Cc1c(C(=O)NCC(C)(C)CN(C)C)cnn1-c1nccc(-c2ccccc2F)n1,.,.,8.6%,.,i,-2.6%
COc1ccc(/C=N/Nc2nnc(C)n2N)cc1OC(C)=O,-2.7%,12.6µM*,8.2µM*,10µM*,i,18.4µM*
NNC(=O)CNC(=O)CNS(=O)(=O)c1ccccc1,-10.2%,1.5%,18.0%,-12.6%,i,-6.2%
CC1CCN(c2nc3c(S(=O)(=O)c4cccc(Cl)c4)nnn3c3ccsc23)CC1,-6.9%,-1.8%,?,-1.1%,i,23.1µM*
CN(Cc1cccc(Cl)c1Cl)c1ccc(S(=O)(=O)N2CCCCC2)cc1[N+](=O)[O-],-4.1%,-42.4%,?,?,i,20.6µM*
CCC1SC(CC)C(=O)N(CC(=O)NCCc2ccccc2)C1=O (stereo not given),-13.8%,9.0%,9.5%,-7.9%,i,7.9%
CC(=O)c1ccc(N=Nc2ccc(N)cc2)cc1,.,-11.3%,?,-9.7%,?,?
O=C(C1CCCN(S(=O)(=O)c2cccc3nsnc23)C1)N1CC=C(c2ccccc2)CC1 (stereo not given),?,-19.2%,13µM*,?,?,10.3µM*
O=C1CCC/C1=c1\s/c(=C\c2cccnc2)c(=O)n1-c1ccccc1,-11.5%,-11.2%,?,11.0%,i,16.4µM*
COc1ccc(Cl)cc1NC(=O)CN(C)CC(=O)Nc1cccc(S(=O)(=O)N2CCCC2)c1,-23.3%,-1.3%,23.1µM*,-13.4%,i,?
Cc1ccc2ccccc2[n+]1CCCS(=O)(=O)[O-],0.2%,-17.6%,-18.3%,-5.8%,i,-6.1%
SMILES,ATXN2 expr inh,HepG2 viability,DT40 TDP1 CPT,TGFb inhibitor,ATXN viability,TDP1 cell noCPT
COc1ccc(C2CCc3cc4c(cc3C2=NOC(C)=O)OCO4)cc1OC (stereo not given),.,-4.5%,20.6µM*,-8.4%,i,14.6µM*
CC(C)c1ccc(NC2CCCN(C(=O)c3cccs3)C2)cc1 (stereo not given),-7.9%,-22.8%,20.6µM*,-22.9%,i,?
COc1ccc(C(=O)N2CC(=O)Nc3ccc(F)cc3C2c2ccccc2)cc1 (stereo not given),-5.6%,3.6%,-22.3%,4.5%,i,-3.9%
O=[N+]([O-])c1cccc(/C=N/Nc2nnc(-c3ccccc3)c(-c3ccccc3)n2)c1,-9.6%,4.5%,9.2µM*,3.7%,?,9.2µM*
Oc1ccc(Cl)cc1CNCc1cccc2ccccc12,-16.1%,-31.0%,?,-9.7%,?,?
Cc1ccccc1-c1cc2nc(Oc3cccc4ccccc34)n(C)c(=O)c2s1,37.0%,-39.9%,0.3%,-2.2%,i,2.5%
COC(=O)C1CCN(CCCOc2ccc(CN3CCN(c4ccc([N+](=O)[O-])cc4)CC3)cc2)CC1,-27.1%,-3.8%,-84.1%,-1.3%,i,20.6µM*
Cc1cc(C)c(S(=O)(=O)NCC2CCC(C(=O)NCCc3ccccc3)CC2)c(C)c1 (stereo not given),.,-32.1%,14.6µM*,?,.,14.6µM*
O=C(O)c1ccc(Cl)cc1NC(=O)C1CCN(S(=O)(=O)c2cccs2)CC1,.,0.2%,15.5%,-3.2%,i,-2.5%
CC(=O)OCC(NC(=O)C(C)NC(=O)OC(C)(C)C)C1OC(n2ccc(=O)[nH]c2=O)C(OC(C)=O)C1OC(C)=O (stereo not given),.,-7.5%,.,-15.7%,.,.
CCCCCCCCCCCCN1[C@@H](CC(=O)OC)c2cc(F)cc(F)c2S1(=O)=O,2.9%,-16.4%,?,0.7%,i,18.4µM*
CCCCCCCCCCCCC/C=C/[C@@H](O)[C@@H](N)CO,1.1%,0.2%,9.2µM*!,15.9%,i,11.6µM*!
COc1cc2c(cc1OC)C(c1ccccc1)N(C(=O)c1ccccc1F)CC2 (stereo not given),.,-19.6%,-21.6%,6.6%,i,?
C=CCC1(CC=C)CCCN1C(=O)Cn1nnnc1CN(C)C(C)C,3.7%,-11.6%,-0.6%,-6.3%,i,20.1%
Cc1c(NC(=O)COC(=O)c2cc(-c3cccc4ccccc34)nc3ccccc23)c(=O)n(-c2ccccc2)n1C,4.0%,9.7%,?,3.1%,i,-18.6%
